Data taken from PubChem BioAssay AID1508600 (Functional Genomics Laboratory (NCATS/FGL), 2020).
The whole screen tested about 53,000 sequences, of which about 3,700 (7%) were called active. This is one part of a sample in which actives are shown more often than they occur. Unmarked numbers belong to inactive results.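 How the source made its calls: active means gene knockdowns whose robust z-score for IL-1 alpha signal is at least 2 or at most -2, so actives lie on both sides; inactive means the rest.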

Experiment: Components of the Cytosolic LPS Sensing Pathway: Gene Identification via Genome-wide siRNA Screen;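 further: robust z of the log signal after scaling to non-targeting control siRNA wells of the plate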
Conditions: RAW264.7 macrophages, IL-1a HTRF, actives lie on both sides, screened at 100 nM (by protocol), cells primed 5 h with Pam3CSK4 first
In short: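 Knockdown: 100 nM siRNA, 48h, RAW264.7. Stimulation: Pam3CSK4 5 h, then LipidA via TransIT-TKO 24 h. Output: supernatant IL-1a HTRF, negative-control-normalized, log robust z-score; viability by CellTiter-Glo.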

Row | Sequence | z-score
1 | GGAGAUUCUGUGCAAUGCATT against Dnajc12 | -0.0758
2 | GGUCCUGAAUUUCAUCCUUTT against B4galnt2 | 0.459
3 | GGUACCAGACCUCAUAGUUTT against Cep95 | 2.16 (active)
4 | GGAACACUCUGAAUUCAUUTT against Cxcl15 | 0.0905
5 | CGCCAAACAGGCUAGAUCUTT against Ephb2 | -0.101
6 | GGAAAUCACAUUGUCCUGCTT against 3010003L21Rik | 1.13
7 | CGGACUAUCUCUAUGAAGATT against Tas2r108 | -0.587
8 | CCUGAGACUGCAUCUUUUCTT against Slc10a7 | -0.693
9 | GGAAACCUGCAUCCUAUGATT against Olfr195 | -0.196
10 | CGAGGAUGAGUUCAGUGAGTT against Pdcl3 | -1.19
11 | GGAAAAGUACACAAAGACCTT against Nkx2-1 | 2.16 (active)
12 | GCUGAAGUCUCUUCAAUGCTT against Trappc6b | -0.71
13 | GGGACAGUUGACUUUUUAUTT against Cntn4 | 0.147
14 | GCACCUGAAGACUAAUGUUTT against Gcnt2 | 0.509
15 | GGCGAAAGUGCUUUUCCUGTT against Gbp8 | 1.03
16 | GGCCUUUUGGCUUUGAUCUTT against Hoxb1 | -1.86
17 | GCUUUCAAGUGGUUAUGAATT against Nsun6 | 0.0136
18 | GCCACUUCACAGCAAGCUATT against Cdk2ap1 | 3.27 (active)
19 | CCCACAAAUUAAAGUCCGCTT against Cldn16 | 0.926
20 | GACAUACCAGCCGUAUAACTT against Erh | -2.39 (active)
21 | GGAGAAGGUUCACUCUGAUTT against Traf1 | -0.666
22 | GGACACCAACAUAUUGUUCTT against Slc13a2 | -0.128
23 | GGUUGAGUAGUUGAUUUUCTT against Hemgn | 0.663

Row | Sequence | z-score
24 | GGAUAUUUCAGUUGGCGGGTT against Lama2 | -0.158
25 | CCGUGUCAUUUGGAGAGCUTT against Ndufaf5 | -0.248
26 | GGGCAGAGUGAUGUUGUCATT against Gsdmd | -3.34 (active)
27 | GGGCUCCUUUUUUUUUUUUTT against Frat1 | -2.55 (active)
28 | GGAUGUAUAGGUUCAGCUGTT against Dph2 | 0.41
29 | GGAGAAAGAGAAAAUCGCUTT against Csnk1g2 | -0.736
30 | GGGAAUACGGAACCUUCUUTT against Olfr683 | 2.04 (active)
31 | GGUUCCAAUGCUAUUGAAUTT against Tc2n | 0.391
32 | GGUUUUCAAAGUCCUGAAUTT against Myo3a | -1.96
33 | CCGAAGUGCAACAAGCCAATT against Abl2 | 1.17
34 | GGACUUGAAAGACGAGAUATT against Cyp19a1 | 0.31
35 | CUUACGAUACAUAAGAGAATT against Zfp457 | 0.364
36 | GGUGUAAGAACUUCAAGUUTT against Tlr9 | 0.199
37 | GGUCUUCUUUGAUGUGAGGTT against Ppic | -0.832
38 | GGUGUCCUCUUUGUUCAUGTT against Sgce | 2.94 (active)
39 | CCUACGAGGAUACUUACAATT against Kif18b | 2.81 (active)
40 | GGCCCUCUGAGAUUAAUGUTT against Nfkbid | 2.58 (active)
41 | GGAGGAGUCCCAUAACUCATT against Cby2 | 1.05
42 | GGAACGCAAGAACAGAAUGTT against Rps24 | 0.585
43 | GGUAAAACAGGUAUGUCGCTT against Ramac | 0.48
44 | GCCACCCUUCUGGAGAUUCTT against Gm6787 | 1.49
45 | CGAUCACCUUAGUAAAUACTT against Ykt6 | 0.233
46 | GGAAGGUUGUAAGUUUAAATT against Krtap14 | 2.12 (active)

Row | Sequence | z-score
47 | GGAAAAAAUCACAUUGACUTT against H2ac6 | -0.835
48 | GGAUAUAACUGCUAUGGUUTT against Rhebl1 | -0.241
49 | GGGUAUCUGAUUUAUAAGCTT against Mageh1 | -0.371
50 | GGAUCUGAGCCUUAACAAGTT against Lpcat3 | 2.92 (active)
51 | GGAAAAGUGGUGAACGACATT against Tm4sf4 | 0.798
52 | GCCACUAGUGAAGACAUCCTT against Adamtsl1 | -0.149
53 | CCAAGUAUAGCUCACAUAATT against Slc17a4 | -1.7
54 | GUUACUUUGAUGUUGUCUATT against Pdgfrl | 0.817
55 | GCAAGGACUCUCAUGGUUGTT against Zfand1 | -0.0357
56 | GCAAAUCAUUUAGGACCCATT against Amer2 | -2.54 (active)
57 | GGUUGGACAAAAAGAAUCUTT against Ifngr1 | 0.507
58 | GGUAGAAGAGUCUGAUCAUTT against Sfrp1 | -0.0589
59 | GGUCAAUUCCAUGAUUACGTT against Pgm3 | 0.538
60 | GGACCGCUACUAUUCAGGATT against Myh10 | 0.93
61 | GCAGUGUCCAAAGCACUUUTT against Slc6a9 | -1.14
62 | GGUCUCUGGUAAGAAGAGCTT against Zfp276 | 2.95 (active)
63 | GGACAUUUUCUUUGGAAAATT against Ccnl1 | 0.194
64 | CGGGAUAGACUAUAAGACUTT against Rab40c | 0.612
65 | GGCUGUCUUUGUUCCAGUATT against Tnfrsf10b | 0.218
66 | GGGAAAAUUUCCUCUGACUTT against Chia1 | -2.03 (active)
67 | GCUGUGUUAGGAUUGUCCATT against Olfr553 | 0.252
68 | GCUUGGUGUAAUCAUGCGCTT against Prl7d1 | 0.314
69 | GGCAUUGGUUCCUACAAGATT against Gm773 | -0.118
